Consider 21 compounds from PubChem BioAssay (Tox21).

Molecules are shown by their SMILES. Where “and” joins values, the source holds several entries; their conditions need not be identical. Equal entries are not always repeated. Results filed as inconclusive are left out. Some structures have more than one record in an assay (separate samples or runs), and their calls can disagree. Calls of active or inactive are those of the source. The call rests on the fitted dose curve; in most records, active means well fitted curve in the direction sought with a large enough effect in the repeat runs; inconclusive means weak or mixed curves; inactive means no such curve, though single readings can be large; an effect the other way counts as inactive or inconclusive.

The nature of assay [1]: Caspase-3/7 induction in CHO-K1 cells by small molecules, qHTS cell viability counter screen (AID 1346979). Further: nearly all actives have a fitted effect of over 35% in size. Further: potency means the concentration at half of the fitted maximal effect. In short, it runs like this:
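Following a 5hr settling period, CHO-K1 cells at 1,500 per well received DMSO-dissolved compounds. Cell viability was quantified 16hr later by CellTiter-Fluor fluorescence, measured after 1hr with reagent at 37C.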
In general terms: Quantitative high-throughput screening tests each substance at several concentrations.

The nature of assay [2]: Caspase-3/7 induction in CHO-K1 cells by small molecules, qHTS assay (AID 1346980). Further: nearly all actives have a fitted effect of over 15% in size. In short, it runs like this: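 Wild-type cells were seeded at 1,500 per well and settled 5 hr at 37 C, 5% CO2, then exposed to DMSO-dissolved compounds for 17 hr. Caspase-Glo 3/7 reagent was added, and luminescence was read after 30min at room temperature.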
Assay [3] concerns the target Nuclear receptor subfamily 1 group I member 2 (Homo sapiens) (UniProt O75469). The assay can be described thus: Human pregnane X receptor (PXR) small molecule agonists, qHTS assay (AID 1346982). Further: nearly all actives have a fitted effect of over 35% in size. Further: potency means the concentration at half of the fitted maximal effect. In short, it runs like this:
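PXR-Luc HepG2 reporter cells (CYP3A4-driven luciferase) in 5% charcoal-stripped FBS medium, plated 5 h before compound addition, then treated 24 h at 37C. Luciferase read by ONE-Glo luminescence after 30 min at room temperature.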

For assay [4], the target named is Cytochrome P450 2D6 (Homo sapiens) (UniProt P10635). The assay can be described thus: Cytochrome P450 Family 2 Subfamily D Member 6 (CYP2D6) small molecule antagonists: luciferase reporter qHTS assay (AID 1671196). Further: nearly all actives have a fitted effect of over 50% in size. Further: potency means the concentration at half of the fitted maximal effect. On activity change, negative = inhibition: series mostly up to about 120 µM. In outline: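 Cell-free P450-Glo system: CYP2D6 with proluciferin substrate was pre-incubated with compound for 10 min, then reacted with NADPH regeneration for 1 h at room temperature. Luciferin product was detected after 20 min, and data were reported as relative luminescence units.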
Chain of Cytochrome P450 2D6 (Homo sapiens) (P10635 whole entry, looked up): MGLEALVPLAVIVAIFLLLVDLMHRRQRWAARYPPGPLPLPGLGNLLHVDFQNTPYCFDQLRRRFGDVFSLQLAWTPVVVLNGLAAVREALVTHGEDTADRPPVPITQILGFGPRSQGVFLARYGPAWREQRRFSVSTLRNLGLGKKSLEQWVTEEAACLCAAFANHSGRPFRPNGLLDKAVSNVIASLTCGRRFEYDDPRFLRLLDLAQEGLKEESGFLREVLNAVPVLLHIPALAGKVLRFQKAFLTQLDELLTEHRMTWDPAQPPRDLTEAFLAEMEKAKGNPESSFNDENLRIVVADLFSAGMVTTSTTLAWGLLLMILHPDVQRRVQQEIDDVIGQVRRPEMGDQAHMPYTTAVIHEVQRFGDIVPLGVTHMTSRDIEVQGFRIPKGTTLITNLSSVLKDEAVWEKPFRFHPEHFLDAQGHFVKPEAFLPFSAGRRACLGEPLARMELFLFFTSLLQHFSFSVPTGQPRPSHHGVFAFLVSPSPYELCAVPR
(Reporter assays use an easily measured gene product as a stand-in for the process of interest.)

The target in assay [5] is Cytochrome P450 2C9 (Homo sapiens) (UniProt P11712). The assay can be described thus: Cytochrome P450 Family 2 Subfamily C Member 9 (CYP2C9) small molecule antagonists: luciferase reporter qHTS assay (AID 1671198). Further: nearly all actives have a fitted effect of over 50% in size. Further: potency means the concentration at half of the fitted maximal effect. On activity change, negative = inhibition: series mostly up to about 120 µM. In short, it runs like this:
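CYP2C9 activity was measured with a P450-Glo proluciferin substrate. Enzyme–substrate mix was held with compound for 10 min at room temperature, then NADPH regeneration solution was added for 1 h at 37C. Luciferin product was read as luminescence.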

For assay [6], the target named is Cytochrome P450 2C19 (Homo sapiens) (UniProt P33261). The assay can be described thus: Cytochrome P450 Family 2 Subfamily C Member 19 (CYP2C19) small molecule antagonists: luciferase reporter qHTS assay (AID 1671197). Further: nearly all actives have a fitted effect of over 65% in size. Further: potency means the concentration at half of the fitted maximal effect. On activity change, negative = inhibition: series mostly up to about 120 µM. In outline:
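Relative luminescence units recorded 20 min after the detection reagent stopped a 1 h, 37C CYP2C19 reaction on proluciferin substrate, which was started by NADPH regeneration following 10 min room-temperature compound preincubation; ketoconazole positive control.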

Assay [7] is described as follows: Caspase-3/7 induction in HepG2 cells by small molecules, qHTS cell viability counter screen (AID 1346981). Further: nearly all actives have a fitted effect of over 30% in size. Further: potency means the concentration at half of the fitted maximal effect. On activity change, negative = cytotoxicity: series mostly up to about 92 µM. In short, it runs like this:
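Wild-type HepG2 cells, 2,000/well, settled 5 hr at 37 C, 5% CO2 before compound addition. Viability read by CellTiter-Fluor fluorescence, reagent added after 16 hr compound exposure, then 1 hr at 37C, in the same wells as the caspase read.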

Assay [8] addresses Nuclear receptor subfamily 1 group I member 2 (Rattus norvegicus) (UniProt Q9R1A7). The assay can be described thus: Rat pregnane X receptor (rPXR) activation by small molecules, qHTS assay (AID 1346983). Further: nearly all actives have a fitted effect of over 20% in size. Conditions: rPXR luciferase reporter cells, One-Glo luminescence, 24 h; stronger effect = higher value. In outline: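 Cell-based rPXR luciferase reporter assay, 2,000 cells per well, rested 5hr at 37 C before compound addition in DMSO, then 24 hr at 37 C. One-Glo reagent was added and luminescence read after 30 min at room temperature.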

For assay [9], the target named is Nuclear receptor subfamily 1 group I member 2 (Homo sapiens) (UniProt O75469). The assay can be described thus: CYP3A4 induction through human pregnane X receptor (PXR) by small molecules, qHTS assay (AID 1346984). Further: nearly all actives have a fitted effect of over 40% in size. In outline:
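DPX-2 HepG2 cells carrying a PXR response element and CYP3A4-promoter luciferase construct, treated with compounds 24 hr at 37C. Then P450-Glo CYP3A4 Luciferin-IPA substrate (3uM final) for 3 hr at 37C, One-Glo added, luminescence read.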

For assay [10] the target is unchanged. The assay can be described thus: Human pregnane X receptor (PXR) activation by small molecules, qHTS assay (AID 1346985). Further: nearly all actives have a fitted effect of over 40% in size. In outline: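 DPX-2 cells (HepG2 co-transfected with a PXR response element and a CYP3A4-promoter luciferase construct) were seeded at 2,000 per well, rested 5 hr at 37C, then exposed to DMSO-dissolved compounds for 24 hr. Activation was read as luciferase luminescence.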
On the % scale 0 is the no-effect control and ±100 the full control effect.

Chain of Nuclear receptor subfamily 1 group I member 2 (Rattus norvegicus) (Q9R1A7 whole entry, looked up): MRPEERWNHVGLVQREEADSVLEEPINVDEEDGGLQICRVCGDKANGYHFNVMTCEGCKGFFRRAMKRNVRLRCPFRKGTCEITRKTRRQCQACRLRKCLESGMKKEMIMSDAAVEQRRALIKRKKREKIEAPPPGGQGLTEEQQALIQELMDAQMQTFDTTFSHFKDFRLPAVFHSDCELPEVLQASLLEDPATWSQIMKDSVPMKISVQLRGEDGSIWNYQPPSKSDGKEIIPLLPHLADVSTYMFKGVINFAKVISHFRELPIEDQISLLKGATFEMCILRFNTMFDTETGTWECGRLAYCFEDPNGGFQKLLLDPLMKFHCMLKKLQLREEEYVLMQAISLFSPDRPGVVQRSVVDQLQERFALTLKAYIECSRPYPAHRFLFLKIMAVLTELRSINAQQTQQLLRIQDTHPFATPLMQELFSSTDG
Chain of Cytochrome P450 2C9 (Homo sapiens) (P11712 whole entry, looked up): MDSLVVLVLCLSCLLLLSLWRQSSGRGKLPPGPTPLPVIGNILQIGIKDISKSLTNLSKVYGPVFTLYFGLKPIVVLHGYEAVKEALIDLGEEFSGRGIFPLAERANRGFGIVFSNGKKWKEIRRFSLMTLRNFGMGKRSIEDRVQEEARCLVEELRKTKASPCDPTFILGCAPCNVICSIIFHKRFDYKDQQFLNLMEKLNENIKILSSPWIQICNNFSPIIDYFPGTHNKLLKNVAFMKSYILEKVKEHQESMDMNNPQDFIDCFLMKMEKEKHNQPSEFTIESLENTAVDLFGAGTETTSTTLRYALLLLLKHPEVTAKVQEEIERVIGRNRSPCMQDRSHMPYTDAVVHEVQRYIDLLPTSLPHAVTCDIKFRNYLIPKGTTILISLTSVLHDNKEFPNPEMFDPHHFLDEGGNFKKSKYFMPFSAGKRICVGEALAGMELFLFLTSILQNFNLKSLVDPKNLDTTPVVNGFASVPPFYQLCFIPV
Chain of Cytochrome P450 2C19 (Homo sapiens) (P33261 whole entry, looked up): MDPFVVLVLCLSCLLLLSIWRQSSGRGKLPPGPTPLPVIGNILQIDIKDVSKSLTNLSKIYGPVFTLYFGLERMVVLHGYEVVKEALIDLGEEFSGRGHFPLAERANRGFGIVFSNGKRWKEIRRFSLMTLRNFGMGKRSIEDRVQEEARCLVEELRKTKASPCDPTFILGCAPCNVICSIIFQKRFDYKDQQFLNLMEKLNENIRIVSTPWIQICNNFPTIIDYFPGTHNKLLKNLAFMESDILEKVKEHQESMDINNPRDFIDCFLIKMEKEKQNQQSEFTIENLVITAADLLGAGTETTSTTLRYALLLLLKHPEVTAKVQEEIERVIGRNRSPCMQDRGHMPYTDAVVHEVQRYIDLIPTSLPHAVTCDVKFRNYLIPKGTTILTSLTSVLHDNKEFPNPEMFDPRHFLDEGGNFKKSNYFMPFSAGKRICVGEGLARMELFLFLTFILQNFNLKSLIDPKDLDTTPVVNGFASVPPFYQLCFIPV
Chain of Nuclear receptor subfamily 1 group I member 2 (Homo sapiens) (O75469 whole entry, looked up): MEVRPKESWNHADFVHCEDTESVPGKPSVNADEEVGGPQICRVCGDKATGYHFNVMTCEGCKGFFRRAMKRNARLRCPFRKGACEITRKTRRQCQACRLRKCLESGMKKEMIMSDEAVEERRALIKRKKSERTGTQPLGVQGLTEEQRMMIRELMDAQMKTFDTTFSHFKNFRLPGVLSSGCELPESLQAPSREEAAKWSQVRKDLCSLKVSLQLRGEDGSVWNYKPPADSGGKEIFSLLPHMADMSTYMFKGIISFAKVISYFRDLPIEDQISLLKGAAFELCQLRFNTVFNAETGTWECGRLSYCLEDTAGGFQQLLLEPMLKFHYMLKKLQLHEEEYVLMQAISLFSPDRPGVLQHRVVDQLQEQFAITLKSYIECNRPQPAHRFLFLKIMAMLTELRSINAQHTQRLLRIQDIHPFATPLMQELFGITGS

In the case of `CCCCC(CC)COC(=O)CC(C(=O)OCC(CC)CCCC)S(=O)(=O)O` (centres undefined), the Potency in [1] was 52.4 µM (active); in [3] it was 5.88 µM (active) and 3.06 µM (active); in assay [4] it was “inactive and 17.8 µM (active)”; in assay [5] it was 15.3 µM (active) and 12.6 µM (active). The Potency entry in assay [2] is “inactive”.

Take `CCCCCC(=O)O[C@]1(C(C)=O)CC[C@H]2[C@@H]3CCC4=CC(=O)CC[C@]4(C)[C@H]3CC[C@@]21C`: the Potency is 60.7 µM (active) and 33.5 µM (active) in [1]; 9.62 µM (active) and 11.9 µM (active) in assay [3]; 6.28 µM (active) and inactive in assay [4]; 17.7 µM (active) and 17.4 µM (active) in assay [6]; 7.91 µM (active) and 11 µM (active) in [5]. The Potency entry in assay [2] was “inactive”.

As for `C=C(C)C(=O)O`, the Potency result in assay [1], in [2], in assay [3], in assay [4], in assay [6] and in assay [5] was “inactive” in each case.

For `CCN(CC)CCOc1ccc(/C(=C(\Cl)c2ccccc2)c2ccccc2)cc1`, the Potency in assay [1] and in assay [7] was 55.6 µM (active) in each case.

In the case of `NC(Cc1ccc(Cl)cc1)C(=O)O` (centres undefined), the activity change, negative = cytotoxicity in assay [1] was 10.4% [at 0.349 µM] (inactive). The caspase-3/7 activation in assay [2] was 1.39% [at 0.349 µM] (inactive). The activation in assay [3] is -5.94% [at 0.349 µM] (inactive). The activity change, negative = inhibition was -0.77% [at 0.435 µM] (inactive) in assay [4], 18.5% [at 0.435 µM] (inactive) in assay [6] and 6.61% [at 0.435 µM] (inactive) in assay [5].

With `CCc1ccc(C(c2ccc(CC)cc2)C(Cl)Cl)cc1`, the Potency result in [1], in [2] and in [4] was “inactive” in each case. For the same compound, the Potency was 31.1 µM (active) and 24.3 µM (active) in [3]; 6.43 µM (active) and 3.56 µM (active) in assay [6]; 14.4 µM (active) and 12.6 µM (active) in assay [5].

Turning to `O=C(Oc1ccccc1)c1ccccc1O`, the Potency entry in assay [1], in [2], in [3], in [4] and in assay [6] was “inactive” in each case. Further, in [5], the Potency is 35.6 µM (active) and 24.5 µM (active).

Consider `COc1nc(C)nc(Cl)c1NC1=NCCN1`, for which the Potency entry in assay [2], in assay [7], in assay [3], in assay [9], in assay [10] and in assay [4] was “inactive” each time. The Potency entry in [6] and in assay [5] was “inactive” throughout. In addition, the max activation in assay [8] is -0.617% (inactive).

With `CC(C)C(=O)c1c(C(C)C)nn2ccccc12`, the Potency entry in assay [1], in assay [2], in [4], in assay [6] and in [5] was “inactive” throughout. In assay [3], the Potency is 26.6 µM (active).

`CC(C)(C)NCC(O)COc1ccccc1OCC1CCCO1` (centres undefined): the Potency result in assay [1], in [2], in assay [3], in [6] and in assay [5] was “inactive” each time. Also, the Potency in assay [4] was 2.75 µM (active).

Turning to `C=CC(=O)OCCCCCCOC(=O)C=C`, the Potency in assay [1] is 43.8 µM (active) and 43.3 µM (active); in assay [6], 39.9 µM (active); in assay [5] it was 64.1 µM (active) and 56.4 µM (active). In addition, the Potency result in assay [7], in [3] and in assay [4] was “inactive” each time.

As for `O=C(Nc1ccccc1SSc1ccccc1NC(=O)c1ccccc1)c1ccccc1`, the Potency in assay [1] is 24.5 µM (active) and 27.3 µM (active); in assay [3] it was 48.8 µM (active) and 30.6 µM (active); in [6], 3.19 µM (active) and 2.52 µM (active); in [5], 505 nM (active) and 564 nM (active). The Potency result in assay [2] and in assay [4] was “inactive” in each case.

In the case of `Clc1ccc2c(c1)C(N1CCNCC1)=Nc1ccccc1O2`, the Potency entry in assay [2], in assay [7] and in [3] was “inactive” in each case. In addition, the Potency in [4] is 3.99 µM (active) and 3.09 µM (active); in [6] it was 63.3 µM (active) and inactive; in assay [5], 17.8 µM (active) and inactive.

Regarding `c1ccc2cc3c(ccc4ccccc43)cc2c1`, the Potency entry in assay [2] is “inactive”. Moreover, the Potency in assay [3] was 27.4 µM (active) and 10.9 µM (active); in [4], 35.7 µM (active); in assay [6], 50.2 µM (active); in [5], 25.2 µM (active).

Regarding `Nc1cc(S(=O)(=O)O)cc2cc(S(=O)(=O)O)cc(O)c12`, the Potency result in [2] and in assay [3] was “inactive” each time. Also, the Potency in assay [7] is 54.5 µM (active); in assay [4], 35.6 µM (active); in assay [6], 19.9 µM (active) and 22.4 µM (active); in assay [5], 39.9 µM (active).

On to `O=C1NCC2(CCN(CCc3ccccc3)CC2)O1`, for which the Potency result in assay [2], in assay [7], in assay [3], in [9], in assay [10] and in [6] was “inactive” throughout. The Potency result in assay [5] is “inactive”. Besides, in assay [8], the max activation was -2.2% (inactive). Besides, in [4], the Potency was 13.8 µM (active).

`CNC1(C)C2CCC(C2)C1(C)C` (centres undefined): the Potency result in [2], in assay [7], in assay [3], in [4] and in [5] was “inactive” each time.

Consider `O=C1Nc2ccccc2C1(c1ccc(O)cc1)c1ccc(O)cc1`, for which the Potency entry in [2] and in [7] was “inactive” throughout. The Potency in assay [3] is 61.1 µM (active) and inactive; in assay [6], 17.8 µM (active) and 9.77 µM (active); in assay [5], 6.33 µM (active) and 3.89 µM (active).

For the compound `Nc1nc(=S)c2[nH]cnc2[nH]1`, the Potency result in assay [2], in assay [3], in assay [9], in assay [10] and in assay [4] was “inactive” each time. Also, the max activation in assay [8] was -4.65% (inactive). Also, the Potency in assay [6] is 30.9 µM (active); in [5], 38.9 µM (active) and 71 µM (active) and 30.9 µM (active).

For `Cc1cc(C(C)(C)C)c(O)c(C(C)(C)C)c1`, the Potency result in assay [2], in assay [3], in [4] and in assay [6] was “inactive” in each case. Also, the Potency in assay [5] was 35.7 µM (active) and inactive.

For the compound `O=C(OCc1ccccc1)c1ccc(O)cc1`, the Potency entry in assay [2], in assay [7], in [3] and in assay [10] was “inactive” in each case. In addition, the max activation in assay [8] is 0.826% (inactive).
